Experiment [1] deals with T1, Aspartate--tRNA(Asp/Asn) ligase (Mycobacterium tuberculosis (strain ATCC 25618 / H37Rv)) (UniProt P9WFW3).
T1 sequence (whole entry): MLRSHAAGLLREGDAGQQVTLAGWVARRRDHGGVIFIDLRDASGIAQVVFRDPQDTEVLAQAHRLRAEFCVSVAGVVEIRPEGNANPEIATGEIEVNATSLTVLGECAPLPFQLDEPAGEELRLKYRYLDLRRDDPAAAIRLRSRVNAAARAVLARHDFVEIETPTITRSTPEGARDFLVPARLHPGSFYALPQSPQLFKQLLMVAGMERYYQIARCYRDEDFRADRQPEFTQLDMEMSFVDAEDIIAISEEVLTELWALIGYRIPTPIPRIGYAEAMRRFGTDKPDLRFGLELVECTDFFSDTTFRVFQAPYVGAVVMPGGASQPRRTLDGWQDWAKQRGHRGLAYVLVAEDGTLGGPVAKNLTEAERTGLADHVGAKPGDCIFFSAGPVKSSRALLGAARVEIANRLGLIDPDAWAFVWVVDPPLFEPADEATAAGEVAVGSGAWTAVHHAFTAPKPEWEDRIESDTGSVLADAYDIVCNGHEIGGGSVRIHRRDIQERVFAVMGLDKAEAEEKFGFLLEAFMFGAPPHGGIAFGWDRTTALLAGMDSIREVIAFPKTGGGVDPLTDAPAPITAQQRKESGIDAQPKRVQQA
Put plainly: Assay for Asp RNA synthetase-1 from Mycobacterium tuberculosis. Format: functional. Set-up: scale not given: direction of the effect not stated beside the values. The following applies: 30 µM.

Experiment [2] addresses Shiga toxin 2 (Escherichia coli O157:H7) (UniProt P09385+P09386). Put plainly: E. coli 0.157:H7 Shiga Toxin SOP - stx2 screening assay. Format: functional. Set-up: scale not given: direction of the effect not stated beside the values. The conditions noted are these: 30 µM.

This is an account of results in ChEMBL document CHEMBL3988442, “University of Dundee, Small-Polar-MMV Screening Library” (2021).

For the molecule `O=S(=O)(CCNCc1ccc2c(c1)CCO2)N1CCOCC1`, the Percent Effect in experiment [1] was 0.97%; in experiment [2], -25.2%.

For `CCc1nc(C2CCCN(C(=O)c3cnn(CC)c3)C2)no1` (stereo not drawn), the Percent Effect was found to be 2.22% in experiment [1] and 3.55% in experiment [2].

`Cc1ccc(C(=O)Nc2cn[nH]c2)cn1`: the Percent Effect in experiment [1] amounted to 1.01%; in experiment [2], 15.1%.

Turning to `CNC(=O)[C@H]1CCS(=O)(=O)[C@@H]2CN(Cc3ccc(OC)cc3)C[C@H]12`, the Percent Effect was -0.605% in experiment [1] and 3.61% in experiment [2].

With `Cn1c(CC2CCS(=O)(=O)C2)nnc1SCCOc1ccccc1F` (stereo not drawn), the figures for the Percent Effect in experiment [1] and in experiment [2] were 2.75% and -10.2%, respectively.

As for `Cc1cc(CN2CCCC2c2c(C)nn(C)c2Cl)no1` (stereo not drawn), the Percent Effect was -1.57% in experiment [1] and 8.59% in experiment [2].

`O=C([C@H]1COC[C@H]2CN(Cc3ccco3)C[C@H]21)N1CCCO1`: the Percent Effect in experiment [1] is 6.23%; in experiment [2], -30.2%.

As to `Cc1ccc2c(c1)CCC21CCN(C(=O)CO)CC1`, the Percent Effect in experiment [1] was 5.32%; in experiment [2] it was -38.4%.

Take `CN(Cc1ccc(F)cc1)[C@@H]1CN(C(=O)c2cccs2)C[C@H]1O`: the values for the Percent Effect in experiment [1] and in experiment [2] were 4.22% and -17.2%, respectively.

Consider `Cc1cccc(CN2C(=O)CO[C@@H]3CN(CCO)C[C@H]32)c1`, for which the results for the Percent Effect in experiment [1] and in experiment [2] were -4.77% and 2.07%, respectively.

On to `CC(C)N1CCO[C@H]2CN(C(=O)c3ccoc3)C[C@H]21`, for which the Percent Effect in experiment [1] is 8.86%; in experiment [2], -1.73%.

Regarding `Cc1cc(N2CCCC2c2cnccn2)ncn1` (stereo not drawn), the Percent Effect in experiment [1] worked out at 0.908%; in experiment [2], 9.94%.

Turning to `CS(=O)(=O)NCC1CCCN(C(=O)c2cc3ccccc3o2)C1` (stereo not drawn), the Percent Effect in experiment [1] was 3.19%; in experiment [2], -22%.

As to `CC(C)c1ncncc1C(=O)N1CCN(Cc2cscn2)CC1`, the values for the Percent Effect in experiment [1] and in experiment [2] were -2.56% and -22.9%, respectively.

Regarding `Cc1nc(C)n(C2CCCN(C(=O)CCc3ccncc3)C2)n1` (stereo not drawn), the results for the Percent Effect in experiment [1] and in experiment [2] were -6.6% and 11.7%, respectively.

As for `Cc1cccc(CN2C(=O)CC[C@@H]3[C@H]2CCN3CC2CCOCC2)n1`, the Percent Effect in experiment [1] is -1.51%; in experiment [2], -5.24%.

In the case of `COCCOc1cccc(C(=O)N2CCCC(n3ccnc3C)C2)c1` (stereo not drawn), the figures for the Percent Effect in experiment [1] and in experiment [2] were -2.52% and -16%, respectively.

`Cc1cncc(C(=O)N2CCCC(C(=O)CCc3ccccc3)C2)c1` (stereo not drawn): the Percent Effect was 13.2% in experiment [1] and -26.1% in experiment [2].

As for `CC(C)c1nc2c(n1C)CCN(Cc1nc(-c3ccsc3)no1)C2`, the Percent Effect was -3.99% in experiment [1] and -3.44% in experiment [2].
